Columns and labels:
Assay in all cases: log2 ratio of Biotin-Ahx-Ub-VS probe labelling (fragment/DMSO); higher = less target engagement (more negative = stronger competition), active = hit call of the paper (q ≤ 0.05, log2 ratio ≤ -1)
Conditions in all cases: compound concentration: 200 uM; treatment time: 3 h
[1] = biological target: USP34 (UniProt Q70CQ2)
Outline: (§1)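 Global-median-normalised Spectronaut label-free quantities were compared by unpaired t-test, and values are average log2 ratios of fragment over vehicle. Only proteins with ≥2 unique peptides were used. HEK293T lysate (495 µg per sample) was treated in triplicate with fragment at 200 µM or vehicle for 3 h and then with Biotin-Ahx-Ub-VS at 0.5 µM final for 1 h. Labelled DUBs were then NeutrAvidin-enriched, digested with LysC and trypsin, and run by diaPASEF LC-MS/MS.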

[2] = biological target: T1, USP36 (UniProt Q9P275)
T1 sequence (whole entry): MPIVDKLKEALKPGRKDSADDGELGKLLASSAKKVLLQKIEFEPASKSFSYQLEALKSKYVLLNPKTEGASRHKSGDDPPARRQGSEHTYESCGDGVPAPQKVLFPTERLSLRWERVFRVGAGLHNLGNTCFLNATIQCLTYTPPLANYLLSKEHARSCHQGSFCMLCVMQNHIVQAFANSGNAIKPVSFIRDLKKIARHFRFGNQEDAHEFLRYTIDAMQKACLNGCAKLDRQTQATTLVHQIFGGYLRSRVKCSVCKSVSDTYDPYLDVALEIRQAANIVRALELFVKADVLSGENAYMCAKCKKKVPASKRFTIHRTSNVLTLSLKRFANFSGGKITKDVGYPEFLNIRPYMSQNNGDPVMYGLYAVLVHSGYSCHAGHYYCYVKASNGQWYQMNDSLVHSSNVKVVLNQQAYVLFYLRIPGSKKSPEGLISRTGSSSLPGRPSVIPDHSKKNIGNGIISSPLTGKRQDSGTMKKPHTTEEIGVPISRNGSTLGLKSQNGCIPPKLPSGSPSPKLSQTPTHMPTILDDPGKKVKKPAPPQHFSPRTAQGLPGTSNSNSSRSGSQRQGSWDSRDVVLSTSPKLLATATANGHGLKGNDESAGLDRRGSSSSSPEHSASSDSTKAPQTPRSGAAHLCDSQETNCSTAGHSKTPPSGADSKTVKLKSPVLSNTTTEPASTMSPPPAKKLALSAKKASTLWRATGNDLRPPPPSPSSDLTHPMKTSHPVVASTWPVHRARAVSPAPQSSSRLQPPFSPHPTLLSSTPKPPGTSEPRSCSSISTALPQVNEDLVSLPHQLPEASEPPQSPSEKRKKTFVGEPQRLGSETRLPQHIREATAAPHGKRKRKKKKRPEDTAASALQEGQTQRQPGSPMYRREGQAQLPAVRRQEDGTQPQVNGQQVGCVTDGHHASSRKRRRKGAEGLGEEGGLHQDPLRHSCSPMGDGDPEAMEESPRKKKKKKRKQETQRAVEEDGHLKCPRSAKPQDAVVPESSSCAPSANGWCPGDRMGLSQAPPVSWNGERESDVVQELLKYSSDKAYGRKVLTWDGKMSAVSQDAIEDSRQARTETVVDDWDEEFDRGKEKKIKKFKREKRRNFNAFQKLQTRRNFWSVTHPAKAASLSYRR
Outline: as §1

[3] = biological target: T2, USP38 (UniProt Q8NB14)
T2 sequence (whole entry): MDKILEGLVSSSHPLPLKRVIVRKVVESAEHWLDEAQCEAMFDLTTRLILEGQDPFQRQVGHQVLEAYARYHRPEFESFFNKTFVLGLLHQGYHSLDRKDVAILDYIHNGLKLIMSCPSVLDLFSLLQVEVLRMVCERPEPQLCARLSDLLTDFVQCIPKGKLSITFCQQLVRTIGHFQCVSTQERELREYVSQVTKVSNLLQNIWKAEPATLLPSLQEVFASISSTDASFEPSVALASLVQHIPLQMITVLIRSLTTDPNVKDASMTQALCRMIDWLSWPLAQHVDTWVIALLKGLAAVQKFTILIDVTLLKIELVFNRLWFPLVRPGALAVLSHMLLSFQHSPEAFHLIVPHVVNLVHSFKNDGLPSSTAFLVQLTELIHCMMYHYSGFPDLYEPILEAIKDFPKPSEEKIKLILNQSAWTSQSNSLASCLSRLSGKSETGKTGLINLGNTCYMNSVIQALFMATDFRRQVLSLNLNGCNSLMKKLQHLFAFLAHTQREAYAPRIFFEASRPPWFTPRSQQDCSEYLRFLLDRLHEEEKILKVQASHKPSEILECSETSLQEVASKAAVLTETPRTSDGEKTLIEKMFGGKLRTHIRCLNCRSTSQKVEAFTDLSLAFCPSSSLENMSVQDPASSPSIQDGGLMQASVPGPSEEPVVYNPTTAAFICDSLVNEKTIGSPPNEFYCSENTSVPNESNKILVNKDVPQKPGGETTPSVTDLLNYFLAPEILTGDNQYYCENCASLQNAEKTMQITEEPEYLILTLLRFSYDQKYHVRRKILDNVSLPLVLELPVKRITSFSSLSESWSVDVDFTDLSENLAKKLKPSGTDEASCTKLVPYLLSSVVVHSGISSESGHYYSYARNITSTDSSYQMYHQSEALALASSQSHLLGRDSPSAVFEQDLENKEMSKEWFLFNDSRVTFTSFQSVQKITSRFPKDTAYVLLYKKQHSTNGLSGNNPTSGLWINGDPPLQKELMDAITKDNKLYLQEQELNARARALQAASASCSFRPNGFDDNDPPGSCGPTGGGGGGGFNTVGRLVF
Outline: as §1

[4] = biological target: T3, USP39 (UniProt Q53GS9)
T3 sequence (whole entry): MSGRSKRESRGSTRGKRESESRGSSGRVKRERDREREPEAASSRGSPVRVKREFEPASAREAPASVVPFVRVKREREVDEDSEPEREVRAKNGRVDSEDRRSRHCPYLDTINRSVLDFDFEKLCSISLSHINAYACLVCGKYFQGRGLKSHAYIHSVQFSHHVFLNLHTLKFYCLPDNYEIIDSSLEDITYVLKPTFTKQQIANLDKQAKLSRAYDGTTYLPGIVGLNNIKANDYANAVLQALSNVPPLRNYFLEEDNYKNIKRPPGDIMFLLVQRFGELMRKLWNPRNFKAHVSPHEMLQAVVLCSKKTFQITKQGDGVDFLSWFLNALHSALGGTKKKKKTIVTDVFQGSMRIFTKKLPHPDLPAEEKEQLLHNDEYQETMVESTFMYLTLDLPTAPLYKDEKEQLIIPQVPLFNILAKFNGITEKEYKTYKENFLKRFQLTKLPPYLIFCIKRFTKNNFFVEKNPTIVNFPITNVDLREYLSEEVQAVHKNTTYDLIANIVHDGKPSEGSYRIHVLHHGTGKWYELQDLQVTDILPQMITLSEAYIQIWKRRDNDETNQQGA
Outline: as §1

[5] = biological target: T4, USP4 (UniProt Q13107)
T4 sequence (whole entry): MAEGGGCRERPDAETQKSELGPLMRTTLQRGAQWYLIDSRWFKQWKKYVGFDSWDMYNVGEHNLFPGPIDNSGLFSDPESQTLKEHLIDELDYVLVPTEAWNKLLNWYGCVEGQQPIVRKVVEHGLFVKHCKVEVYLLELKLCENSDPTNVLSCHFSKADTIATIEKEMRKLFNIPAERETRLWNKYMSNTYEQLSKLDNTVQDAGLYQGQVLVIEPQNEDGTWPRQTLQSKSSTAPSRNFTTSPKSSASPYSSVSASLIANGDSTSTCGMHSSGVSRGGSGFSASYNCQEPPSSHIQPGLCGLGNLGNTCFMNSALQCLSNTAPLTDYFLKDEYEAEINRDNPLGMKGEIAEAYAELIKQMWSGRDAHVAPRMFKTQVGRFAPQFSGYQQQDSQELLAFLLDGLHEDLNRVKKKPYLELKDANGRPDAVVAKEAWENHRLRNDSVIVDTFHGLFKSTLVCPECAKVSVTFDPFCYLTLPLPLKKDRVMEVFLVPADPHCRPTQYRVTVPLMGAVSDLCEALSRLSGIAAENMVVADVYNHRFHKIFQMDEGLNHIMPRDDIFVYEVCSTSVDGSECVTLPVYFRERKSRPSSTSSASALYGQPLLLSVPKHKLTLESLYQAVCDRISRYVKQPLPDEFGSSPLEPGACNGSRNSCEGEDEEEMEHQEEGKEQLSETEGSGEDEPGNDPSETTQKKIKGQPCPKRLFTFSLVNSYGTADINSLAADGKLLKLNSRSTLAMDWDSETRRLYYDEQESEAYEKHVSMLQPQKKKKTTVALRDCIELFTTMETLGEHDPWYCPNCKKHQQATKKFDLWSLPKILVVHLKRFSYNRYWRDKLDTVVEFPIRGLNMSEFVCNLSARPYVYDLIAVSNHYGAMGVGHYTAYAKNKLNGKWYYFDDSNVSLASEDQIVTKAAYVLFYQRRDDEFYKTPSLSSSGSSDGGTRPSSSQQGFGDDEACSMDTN
Outline: as §1

Measured: log2 ratio of Biotin-Ahx-Ub-VS probe labelling

USP34, sequence (Q70CQ2 whole entry, the tested form may be a part): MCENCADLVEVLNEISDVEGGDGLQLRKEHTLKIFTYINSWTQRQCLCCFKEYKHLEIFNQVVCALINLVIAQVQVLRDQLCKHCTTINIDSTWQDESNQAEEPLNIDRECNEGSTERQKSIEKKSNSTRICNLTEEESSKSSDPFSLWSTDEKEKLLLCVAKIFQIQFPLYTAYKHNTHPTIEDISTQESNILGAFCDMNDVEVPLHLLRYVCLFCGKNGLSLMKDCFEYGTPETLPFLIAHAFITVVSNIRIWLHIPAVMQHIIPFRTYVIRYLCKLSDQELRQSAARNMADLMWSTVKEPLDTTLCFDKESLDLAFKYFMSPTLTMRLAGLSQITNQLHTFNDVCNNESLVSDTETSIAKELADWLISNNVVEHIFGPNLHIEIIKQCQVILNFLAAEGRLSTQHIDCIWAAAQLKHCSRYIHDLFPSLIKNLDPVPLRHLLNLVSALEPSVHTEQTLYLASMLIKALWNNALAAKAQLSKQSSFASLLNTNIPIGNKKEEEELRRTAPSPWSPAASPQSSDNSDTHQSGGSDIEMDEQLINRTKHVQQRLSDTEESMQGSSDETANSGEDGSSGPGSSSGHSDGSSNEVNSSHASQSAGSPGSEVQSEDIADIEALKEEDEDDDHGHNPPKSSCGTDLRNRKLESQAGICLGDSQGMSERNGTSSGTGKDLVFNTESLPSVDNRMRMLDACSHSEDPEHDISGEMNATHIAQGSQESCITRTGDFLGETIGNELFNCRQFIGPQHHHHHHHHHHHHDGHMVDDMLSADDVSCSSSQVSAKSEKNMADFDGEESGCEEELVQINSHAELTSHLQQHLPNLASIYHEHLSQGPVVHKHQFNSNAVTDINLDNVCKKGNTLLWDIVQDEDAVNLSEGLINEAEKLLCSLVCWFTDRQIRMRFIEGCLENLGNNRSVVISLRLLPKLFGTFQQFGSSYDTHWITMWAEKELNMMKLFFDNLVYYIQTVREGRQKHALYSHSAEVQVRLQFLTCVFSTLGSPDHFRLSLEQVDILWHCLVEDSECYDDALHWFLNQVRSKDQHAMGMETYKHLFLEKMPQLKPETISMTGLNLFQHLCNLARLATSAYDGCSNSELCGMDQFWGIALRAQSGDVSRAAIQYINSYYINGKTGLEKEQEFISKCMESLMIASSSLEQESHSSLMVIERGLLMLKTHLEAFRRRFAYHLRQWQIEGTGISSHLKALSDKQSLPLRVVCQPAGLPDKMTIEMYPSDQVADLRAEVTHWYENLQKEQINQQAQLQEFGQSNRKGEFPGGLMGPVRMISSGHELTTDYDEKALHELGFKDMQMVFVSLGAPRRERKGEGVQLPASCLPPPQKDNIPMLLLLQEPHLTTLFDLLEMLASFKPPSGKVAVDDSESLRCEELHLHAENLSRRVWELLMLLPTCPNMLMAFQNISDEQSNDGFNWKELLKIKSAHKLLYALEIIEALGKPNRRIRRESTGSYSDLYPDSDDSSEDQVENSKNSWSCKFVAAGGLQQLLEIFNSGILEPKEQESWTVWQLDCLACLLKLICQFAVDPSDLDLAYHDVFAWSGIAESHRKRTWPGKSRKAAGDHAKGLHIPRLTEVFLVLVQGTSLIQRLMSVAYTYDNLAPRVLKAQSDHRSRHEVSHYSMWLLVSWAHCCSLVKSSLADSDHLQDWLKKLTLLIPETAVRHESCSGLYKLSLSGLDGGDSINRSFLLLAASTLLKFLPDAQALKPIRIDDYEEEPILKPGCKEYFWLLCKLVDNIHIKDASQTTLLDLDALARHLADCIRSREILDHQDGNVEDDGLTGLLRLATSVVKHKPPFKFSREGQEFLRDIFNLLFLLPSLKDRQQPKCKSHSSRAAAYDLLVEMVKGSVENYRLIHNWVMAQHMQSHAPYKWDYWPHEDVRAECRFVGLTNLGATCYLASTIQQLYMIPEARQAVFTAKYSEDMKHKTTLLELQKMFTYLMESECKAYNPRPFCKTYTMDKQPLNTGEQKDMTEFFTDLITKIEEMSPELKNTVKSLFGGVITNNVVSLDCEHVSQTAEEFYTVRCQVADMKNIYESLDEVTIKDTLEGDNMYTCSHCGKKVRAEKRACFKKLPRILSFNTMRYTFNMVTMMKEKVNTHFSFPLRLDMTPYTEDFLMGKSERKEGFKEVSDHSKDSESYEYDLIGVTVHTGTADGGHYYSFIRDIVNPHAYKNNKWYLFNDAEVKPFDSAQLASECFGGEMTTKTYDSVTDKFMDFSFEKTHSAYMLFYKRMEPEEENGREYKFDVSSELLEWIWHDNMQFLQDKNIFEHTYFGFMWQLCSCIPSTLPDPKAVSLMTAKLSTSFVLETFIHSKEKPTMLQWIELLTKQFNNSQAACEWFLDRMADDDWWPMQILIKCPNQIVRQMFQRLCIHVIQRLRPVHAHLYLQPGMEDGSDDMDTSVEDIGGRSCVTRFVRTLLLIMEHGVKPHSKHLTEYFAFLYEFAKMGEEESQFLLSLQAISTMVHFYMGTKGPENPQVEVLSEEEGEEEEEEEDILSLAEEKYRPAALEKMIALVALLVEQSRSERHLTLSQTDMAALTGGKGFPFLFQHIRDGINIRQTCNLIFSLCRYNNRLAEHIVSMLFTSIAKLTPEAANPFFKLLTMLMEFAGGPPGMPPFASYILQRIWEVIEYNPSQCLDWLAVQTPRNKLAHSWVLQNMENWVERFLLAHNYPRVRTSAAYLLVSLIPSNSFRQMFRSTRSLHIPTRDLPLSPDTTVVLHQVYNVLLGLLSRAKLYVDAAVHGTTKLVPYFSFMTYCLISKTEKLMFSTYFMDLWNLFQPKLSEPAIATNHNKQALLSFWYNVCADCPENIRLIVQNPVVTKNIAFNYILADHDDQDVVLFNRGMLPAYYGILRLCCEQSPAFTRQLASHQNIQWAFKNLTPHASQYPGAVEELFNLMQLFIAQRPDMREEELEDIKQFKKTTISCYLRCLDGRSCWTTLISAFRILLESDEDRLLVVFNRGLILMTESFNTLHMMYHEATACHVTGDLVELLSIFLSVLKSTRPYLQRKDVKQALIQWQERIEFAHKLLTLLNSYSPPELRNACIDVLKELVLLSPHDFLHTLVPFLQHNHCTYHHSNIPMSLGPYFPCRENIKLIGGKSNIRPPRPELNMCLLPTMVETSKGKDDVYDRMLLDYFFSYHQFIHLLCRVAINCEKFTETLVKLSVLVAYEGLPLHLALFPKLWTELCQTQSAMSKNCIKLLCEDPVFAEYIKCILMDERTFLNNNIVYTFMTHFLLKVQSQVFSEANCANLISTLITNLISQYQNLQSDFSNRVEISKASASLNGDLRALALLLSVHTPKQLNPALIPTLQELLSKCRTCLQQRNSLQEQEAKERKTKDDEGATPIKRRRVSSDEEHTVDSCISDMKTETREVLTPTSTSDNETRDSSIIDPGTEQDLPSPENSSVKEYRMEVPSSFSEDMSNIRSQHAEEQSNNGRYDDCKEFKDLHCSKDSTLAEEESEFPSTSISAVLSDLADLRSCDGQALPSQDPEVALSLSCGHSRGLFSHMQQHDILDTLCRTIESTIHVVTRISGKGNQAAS

CC(NC(=O)CCl)c1cccc(Cl)c1 (stereo not given)
inactive: [1] -0.653 | [2] -0.283 | [3] -0.175 | [4] -0.294 | [5] -0.239
